# Test results: the supplement of paper PMC7411054
# Where a name gives a salt, the structure may show the parent alone.
# What was measured:
# Settings in all cases: treatment time: 24 h
# HepG2-TUBA1B-RELA [1] = assay: lowest phenotypically active concentration; higher = less potent
# Summary of the method: (§1)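 Each of fifteen gene-edited A549, HepG2 and WPMY1 reporter lines, marked with BFP for segmentation and GFP and RFP/FusionRed, was treated in four wells at 0.3, 1, 3 or 9 µM for 24 h prior to live imaging. Normalisation of per-well live-cell features used solvent control wells. Deviation needed ≥3 of 4 wells beyond the 95th percentile of control Euclidean distances, and reproducibility needed a median replicate Pearson correlation above the 95th percentile of non-replicates. Both were required for phenotypic activity.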
# WPMY1-GM130-SQSTM1 [2] = assay: as above
# Summary of the method: as §1
# WPMY1-TP53BP1-CLTA [3] = assay: as above
# Summary of the method: as §1
# A549-ACTB-RAB5A = assay: phenotypically active (imaging signature differs from DMSO and reproducible) at any of 0.3-9 uM (binary (1 = active, 0 = inactive)); higher = active
# Summary of the method: as §1
# A549-CANX-COX4 = assay: as above
# Summary of the method: as §1
# A549-GM130-SQSTM1 [4] = assay: as above
# Summary of the method: as §1
# A549-TP53BP1-CLTA = assay: as above
# Summary of the method: as §1
# A549-TUBA1B-RELA = assay: as above
# Summary of the method: as §1
# HepG2-ACTB-RAB5A = assay: as above
# Summary of the method: as §1
# HepG2-CANX-COX4 = assay: as above
# Summary of the method: as §1
# HepG2-GM130-SQSTM1 [5] = assay: as above
# Summary of the method: as §1
# HepG2-TP53BP1-CLTA = assay: as above
# Summary of the method: as §1
# HepG2-TUBA1B-RELA [6] = assay: as above
# Summary of the method: as §1
# WPMY1-ACTB-RAB5A = assay: as above
# Summary of the method: as §1
# WPMY1-CANX-COX4 = assay: as above
# Summary of the method: as §1
# WPMY1-GM130-SQSTM1 [7] = assay: as above
# Summary of the method: as §1
# WPMY1-TP53BP1-CLTA [8] = assay: as above
# Summary of the method: as §1
# WPMY1-TUBA1B-RELA = assay: as above
# Summary of the method: as §1
# A549-GM130-SQSTM1 [9] = assay: lowest phenotypically active concentration; higher = less potent
# Summary of the method: as §1
# HepG2-GM130-SQSTM1 [10] = assay: as above
# Summary of the method: as §1
Compound,lowest phenotypically active concentration (HepG2-TUBA1B-RELA [1]) [µM],lowest phenotypically active concentration (WPMY1-GM130-SQSTM1 [2]) [µM],lowest phenotypically active concentration (WPMY1-TP53BP1-CLTA [3]) [µM],phenotypically active (A549-ACTB-RAB5A),phenotypically active (A549-CANX-COX4),phenotypically active (A549-GM130-SQSTM1 [4]),phenotypically active (A549-TP53BP1-CLTA),phenotypically active (A549-TUBA1B-RELA),phenotypically active (HepG2-ACTB-RAB5A),phenotypically active (HepG2-CANX-COX4),phenotypically active (HepG2-GM130-SQSTM1 [5]),phenotypically active (HepG2-TP53BP1-CLTA),phenotypically active (HepG2-TUBA1B-RELA [6]),phenotypically active (WPMY1-ACTB-RAB5A),phenotypically active (WPMY1-CANX-COX4),phenotypically active (WPMY1-GM130-SQSTM1 [7]),phenotypically active (WPMY1-TP53BP1-CLTA [8]),phenotypically active (WPMY1-TUBA1B-RELA),lowest phenotypically active concentration (A549-GM130-SQSTM1 [9]) [µM],lowest phenotypically active concentration (HepG2-GM130-SQSTM1 [10]) [µM]
C[C@H](CCC(=O)O)C[C@H](C)C[C@H](C)C(=O)/C=C(\O)[C@H](C)C[C@H](C)C/C=C/[C@@H](C)[C@@H](O)[C@@H](C)[C@@H](O)C[C@@H]1CC[C@@](C)([C@H]2CC[C@@](C)([C@@H](C)O)O2)O1 [Ionomycin free acid],9,9,9,0 (inactive),1 (active),0 (inactive),0 (inactive),0 (inactive),0 (inactive),1 (active),0 (inactive),0 (inactive),1 (active),1 (active),1 (active),1 (active),1 (active),0 (inactive),,
O=C(Nc1ccncc1)C(=O)c1cn(Cc2ccc(Cl)cc2)c2ccccc12 [Indibulin],1,≤ 0.3,≤ 0.3,1 (active),0 (inactive),1 (active),1 (active),1 (active),1 (active),1 (active),1 (active),1 (active),1 (active),1 (active),1 (active),1 (active),1 (active),1 (active),≤ 0.3,≤ 0.3
C[C@@H]1CC[C@H]2[C@@H](C)C(=O)O[C@@H]3O[C@@]4(C)CC[C@@H]1[C@]32OO4 [Artemisinin],≤ 0.3,≤ 0.3,1,1 (active),0 (inactive),1 (active),1 (active),1 (active),1 (active),0 (inactive),1 (active),1 (active),1 (active),1 (active),1 (active),1 (active),1 (active),1 (active),3,3
CC[C@]12C=CCN3CC[C@]4(C(=C(C(=O)OC)C1)Nc1ccccc14)[C@@H]32 [Tabersonine dichlorhydrate],9,9,9,1 (active),1 (active),1 (active),0 (inactive),1 (active),1 (active),1 (active),1 (active),1 (active),1 (active),1 (active),1 (active),1 (active),1 (active),1 (active),9,9
CC(C)[C@@]1(NC(=O)[C@@H]2C[C@@H]3c4cccc5[nH]cc(c45)C[C@H]3N(C)C2)O[C@@]2(O)[C@@H]3CCCN3C(=O)[C@H](Cc3ccccc3)N2C1=O [Dihydroergocristine mesylate],3,9,9,1 (active),1 (active),1 (active),1 (active),1 (active),1 (active),1 (active),1 (active),1 (active),1 (active),1 (active),1 (active),1 (active),1 (active),1 (active),9,3
COc1ccc2c(c[n+](C)c3c4cc5c(cc4ccc23)OCO5)c1OC [Chelerythrine chloride],,,9,1 (active),0 (inactive),0 (inactive),1 (active),0 (inactive),0 (inactive),0 (inactive),0 (inactive),1 (active),0 (inactive),0 (inactive),0 (inactive),0 (inactive),1 (active),0 (inactive),,
COc1cc2c(c(OC)c1OC)-c1ccc(O)c(=O)cc1[C@@H](N)CC2 [Trimethylcolchicinic acid],9,,,1 (active),1 (active),1 (active),1 (active),1 (active),0 (inactive),1 (active),0 (inactive),0 (inactive),1 (active),0 (inactive),0 (inactive),0 (inactive),0 (inactive),0 (inactive),9,
COc1cc2c(c(OC)c1OC)-c1ccc(OC)c(=O)cc1[C@@H](NC(C)=O)CC2 [colchicine],≤ 0.3,≤ 0.3,≤ 0.3,1 (active),1 (active),1 (active),1 (active),1 (active),1 (active),1 (active),1 (active),1 (active),1 (active),1 (active),1 (active),1 (active),1 (active),1 (active),≤ 0.3,≤ 0.3
C[C@@]12C(=O)OC(=O)[C@]1(C)[C@H]1CC[C@@H]2O1 [Cantharidin],3,3,3,1 (active),1 (active),1 (active),1 (active),0 (inactive),1 (active),1 (active),1 (active),1 (active),1 (active),1 (active),1 (active),1 (active),1 (active),1 (active),3,9
